# Reference: PubChem BioAssay (NCI)
# The panel holds about 83,000 compounds, 20% with a hit somewhere; the sample as a whole holds those more often.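 Negative percent growth values reflect cell death: -40 means 40% of the cells present at the start died, and -100 means all died.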 Activity calls are given as the source filed them. Rule for the calls: active = growth percent below 10; inactive = the rest.
# Tested on: M14 melanoma
# Test: NCI-60 one-dose screen, 48 h (100 = growth as untreated, 0 = no growth, -100 = all killed)
# Conditions: 10 µM unless noted
row,Compound,growth
1,CC(C)(C)n1cc(-c2ccnc(NCCCNS(=O)(=O)c3cccc(F)c3)c2)c(-c2cccc(O)c2)n1,34.9% (inactive)
2,Cc1ccc(N2CCN(C(C)C(N)=O)CC2)cc1 (centres undefined),99.2% (inactive)
3,NC(N)=N/N=C/c1ccc(-c2ccc(-c3cc(Cl)cc(Cl)c3)s2)cc1,93.9% (inactive)
4,Cc1ccc2nc(-c3cc4c([nH]c5ccccc54)c(-c4ccc(F)c(F)c4)n3)[nH]c2c1,83.5% (inactive)
5,CNc1ccc(Br)c2c1C(=O)c1ccccc1C2=O,118% (inactive)
6,O=C(O)c1cn(C2CC2)c2cc(N3CCN(C(=O)/C=C/c4ccc(Cl)cc4)CC3)c(F)cc2c1=O,82.8% (inactive)
7,CCC1=CCC[C@@]2(C)CCC[C@@]3(C)CCCC(C)(C)[C@]1([O-])[O+]32,101% (inactive)
8,O=c1[nH]c(-c2ccccc2)nc(CN2CCCCC2)c1O,108% (inactive)
9,Cc1ccc(Nc2nnc(-c3ccc(Cl)cc3)o2)c(C)c1,57.6% (inactive)
10,O=C(N/N=C/C=C\c1ccccc1)C(=O)N/N=C/C=C/c1ccccc1,107% (inactive)
11,COc1cc(-c2nc(N=Nc3c(O)[nH]c4ccc(Br)cc34)[nH]c(=O)c2C#N)cc(OC)c1OC,97.1% (inactive)
12,O=C(NNC(=O)N1c2ccccc2C=Cc2ccccc21)c1ccc2ccccc2c1,101% (inactive)
13,COc1cccc(-c2nc3sccn3c2-c2ccnc(NCCCNS(=O)(=O)c3ccc(C(F)(F)F)cc3)c2)c1,47.7% (inactive)
14,c1cc(C2=N[C@@H]3c4ccccc4C[C@@H]3O2)nc(C2=N[C@@H]3c4ccccc4C[C@@H]3O2)c1,99.4% (inactive)
